Data taken from paper PMC4336329 (PLoS ONE, 2015).
The campaign covered roughly 310,000 compounds. About 14,000 (4.5%) showed an effect of 50% or more. Effects have a minus sign here. Many of the other results were omitted from the sample, so strong results are more common in it than they were.

target: human ether-à-go-go-related gene (hERG) potassium channel (human, UniProt Q12809); assay: primary screen, population patch clamp on CHO cells stably expressing hERG; higher = less effect of the substance
Sequence (Q12809 whole entry, looked up): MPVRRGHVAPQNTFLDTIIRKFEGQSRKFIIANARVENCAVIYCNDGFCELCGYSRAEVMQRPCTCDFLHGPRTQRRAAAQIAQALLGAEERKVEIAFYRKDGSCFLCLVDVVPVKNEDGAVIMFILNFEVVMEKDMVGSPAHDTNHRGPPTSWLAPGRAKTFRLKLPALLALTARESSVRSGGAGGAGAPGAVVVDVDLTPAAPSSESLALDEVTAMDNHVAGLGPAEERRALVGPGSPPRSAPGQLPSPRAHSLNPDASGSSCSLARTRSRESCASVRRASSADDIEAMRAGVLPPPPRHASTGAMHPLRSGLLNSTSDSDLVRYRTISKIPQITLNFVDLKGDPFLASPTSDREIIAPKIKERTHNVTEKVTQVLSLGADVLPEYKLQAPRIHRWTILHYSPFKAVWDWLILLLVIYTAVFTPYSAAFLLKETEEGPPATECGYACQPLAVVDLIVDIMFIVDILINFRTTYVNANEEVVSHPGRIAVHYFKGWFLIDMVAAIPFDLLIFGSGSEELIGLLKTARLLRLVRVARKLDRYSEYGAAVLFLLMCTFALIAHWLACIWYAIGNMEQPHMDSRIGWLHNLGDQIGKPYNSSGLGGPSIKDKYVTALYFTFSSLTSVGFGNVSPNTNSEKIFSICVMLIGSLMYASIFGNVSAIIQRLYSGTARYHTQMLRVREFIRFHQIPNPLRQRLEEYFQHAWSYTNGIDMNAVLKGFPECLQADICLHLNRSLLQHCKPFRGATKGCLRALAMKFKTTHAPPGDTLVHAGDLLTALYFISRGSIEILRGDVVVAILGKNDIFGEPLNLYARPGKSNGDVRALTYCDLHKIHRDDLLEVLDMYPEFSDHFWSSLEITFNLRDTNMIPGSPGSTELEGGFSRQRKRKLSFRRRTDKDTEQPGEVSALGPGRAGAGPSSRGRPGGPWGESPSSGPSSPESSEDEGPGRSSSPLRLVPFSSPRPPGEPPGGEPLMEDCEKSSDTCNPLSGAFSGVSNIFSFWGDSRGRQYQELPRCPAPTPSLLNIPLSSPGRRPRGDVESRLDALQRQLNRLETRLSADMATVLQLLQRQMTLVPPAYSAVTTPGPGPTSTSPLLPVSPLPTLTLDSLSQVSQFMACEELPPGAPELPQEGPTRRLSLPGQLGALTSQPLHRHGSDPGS
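Note: peak tail current of the secondary pulse compared with the same well before compound.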

Row | Compound | hERG current change (%, negative = inhibition) at 10uM [%]
1 | O=[N+]([O-])c1ccc(N2CCNCC2)c(Cl)c1 | -6.48
2 | O=c1cc(-c2ccc(O)cc2)oc2ccccc12 | 16.1
3 | COc1ccc(N2CCN(CC(O)COc3ccccc3[N+](=O)[O-])CC2)cc1.Cl (stereo not drawn) | -44.1
4 | CC(C)(C)NCCOCCOc1ccc(Cl)cc1C(C)(C)C.O=C(O)C(=O)O | 0.207
5 | CC1CSc2nnc(CCc3ccccc3)n21 (stereo not drawn) | 8.26
6 | CCn1cc(C(=O)NC2CCCCC2)c(=O)c2cc(S(=O)(=O)N(C)C)ccc21 | 2.38
7 | Oc1ccccc1N1CCN(c2nc(-c3cccs3)nc3ccccc23)CC1 | 5.52
8 | CCCCCC/C=C/c1ccc([C@H]2[C@H]3C=CC[C@@H](C)[C@@H]3C(=O)N2Cc2ccccc2)c(F)c1 | 4.76
9 | CCOc1cccc(CN2CCCC(CNC(=O)c3cccc(OC)c3OC)C2)c1 (stereo not drawn) | -9.11
10 | CC(C)(C)c1ccc(-n2ncc3c2CCCC3NC(=O)c2csnn2)cc1 (stereo not drawn) | 1.88
11 | CCc1nn(CCCN2CCN(c3cccc(Cl)c3)CC2)c(=O)n1CCOc1ccccc1 | -63.2
12 | CCOC(=O)[C@H]1[C@H]2COc3ccc(C)cc3[C@@H]2N2C(=O)CN(Cc3ccc(C)cc3)C(=O)[C@@]12C | 4.36
13 | O=C(c1ccc(Cn2cc(Br)cn2)cc1)N1CCN(c2ccccc2)CC1 | -57.4
14 | COCCN(C(=O)COC(=O)c1cnc(C)cn1)c1c(N)n(Cc2ccccc2)c(=O)[nH]c1=O | -4.85
15 | O=C(NC(=S)Nc1cccc(-c2ccc(CO)o2)c1)c1cccs1 | 23.7
16 | C=CCn1c(CCNC(=O)c2cccs2)nnc1SCC(=O)c1ccc(Cl)cc1 | -38.5
17 | CC(C(=O)NCCCc1ccccc1)n1cccc1C(=O)c1ccccc1 (stereo not drawn) | -5.48
18 | O=C(CCC(=O)c1ccc(F)cc1)NC1CCCN(Cc2ccccc2F)C1 (stereo not drawn) | -19.4
19 | COc1ccc(CNC(=O)C2CCN(c3nc(OC)nc(OC)n3)CC2)cc1 | -65.1
20 | COc1ccccc1NC(=O)c1ccccc1-c1nc(-c2ccccc2OC)no1 | -57.7
21 | O=C(CN(Cc1ccc(Cl)cc1)C(=O)CN1C(=O)COc2ccccc21)NC1CCCC1 | 15
22 | CCCC(c1nnnn1Cc1ccc(OC)cc1)N1CCN(C(=O)c2ccco2)CC1 (stereo not drawn) | -51.3
23 | CCN1C(=O)c2ccccc2Sc2ccc(C(=O)NCCC(C)C)cc21 | -7.94
24 | CCOc1ccc(NC(=S)NCCCN2CCOCC2)cc1 | 10.7
25 | CCOCCCNC(=O)c1ccc2nc(-c3ccc(OC)c(OC)c3)c(-c3ccc(OC)c(OC)c3)nc2c1 | 6.99
26 | Cc1ccc(OCCn2cc(/C=N/NC(=O)c3ccncc3)c3ccccc32)cc1 | -7.64
27 | O=C(CN1C(=O)COc2ccccc21)NCCCN1CCN(Cc2ccccc2)CC1 | -11.7

Row | Compound | hERG current change (%, negative = inhibition) at 10uM [%]
28 | Cc1ccc(Cn2c(=N)n(CC(O)COc3ccccc3)c3ccccc32)cc1.Cl (stereo not drawn) | -68.9
29 | CCOC(=O)N1CCN(S(=O)(=O)c2ccc(Br)s2)CC1 | -9.22
30 | O=C(Nc1ncc2c(n1)CC(c1cccc(Cl)c1)CC2=O)c1ccco1 (stereo not drawn) | -39
31 | O=C(COc1cccc2c1CCN(Cc1ccccc1)C2=O)N1CCCCC1 | -15
32 | Cn1cccc1-c1nc2ccccc2n1C | -1.23
33 | OCC1CCCN(c2ncnc3scc(-c4ccccc4)c23)C1 (stereo not drawn) | 3.73
34 | CCOC(=O)C1=c2/c(=C/c3ccncc3)c(N)c(C(=O)OC)n2C(=O)C(c2ccncc2)S1 (stereo not drawn) | 1.36
35 | Cc1cc2c(sc3c(C)ccc(C)c32)c(C)n1.Cl | 3.48
36 | CC1CCN(C(=O)CSCC(=O)Nc2nc(-c3cccs3)cs2)CC1 | -20.6
37 | COc1cc(C(=S)N2CCOCC2)ccc1OS(=O)(=O)c1ccccc1[N+](=O)[O-] | -1.24
38 | CCN(CC)S(=O)(=O)c1ccc(C)c(NC(=S)NNC(=O)C2CC2)c1 | 11.1
39 | COc1ccc(NC(=O)CCN2CCN(S(=O)(=O)c3ccc(Cl)cc3)CC2)cc1 | -27.1
40 | Cc1ccc(C)c(N2CCN(C(=O)c3ccc4nc(-c5ccco5)c(-c5ccco5)nc4c3)CC2)c1 | 21.1
41 | COc1ccc(CCNC(=O)c2cc3c(=O)n4cccc(C)c4nc3s2)cc1OC | 21.3
42 | CC(N)Cc1ccccc1Sc1ccc(O)cc1.O=C(O)C(=O)O (stereo not drawn) | -35.5
43 | Cc1cc(C(=O)NC2CCCc3c2cnn3-c2ccc(C(C)(C)C)cc2)n[nH]1 (stereo not drawn) | -5.84
44 | COc1ccc(C(=O)Nc2ccc(-c3ccc(C)o3)cc2)cc1S(=O)(=O)N1CCOCC1 | 14.6
45 | COC(=O)c1ccccc1C(=O)N1CCCC(CCC(=O)NCc2ccc(F)c(F)c2)C1 (stereo not drawn) | -10.1
46 | COc1cc(C)c(NC(=O)COc2cccc3c2OC(C)(C)C3)cc1OC | -7.8
47 | c1ccc(-c2nc(NCCCN3CCOCC3)c3ccccc3n2)cc1 | -34.6
48 | O=C(NC1CCN(Cc2ccc(Cl)cc2)CC1)c1cn(-c2ccccc2)nc1-c1cccnc1 | -75.1
49 | CN1CCN(c2ccc([N+](=O)[O-])c(NCC3CCCO3)c2)CC1.Cl (stereo not drawn) | -41.4
50 | CCCC1C(C(=O)OCC)=C(C)NC(C)=C1C(=O)OCC | 10.7
51 | CCCn1c2ccccc2c2cnn(CC(=O)NCCCN3CCCCC3)c(=O)c21 | -53.4
52 | CCOc1ccc(CCNC(=O)COC(=O)c2ccc(S(=O)(=O)N3CCCC3)cc2)cc1OCC | 25.7
53 | COc1ccccc1N1CCN(C(c2ccc(C)cc2)c2nnnn2C(C)C)CC1 (stereo not drawn) | -5.61
54 | CC(C)c1cc(C(=O)N2CCCC(N3CCN(c4ccc(F)cc4)CC3)C2)no1 (stereo not drawn) | -72.1
